Growth data for 7 compounds are collected here from PubChem BioAssay (NCI).

Common to all, as to assay: NCI-60 one-dose screen, 48 h (100 = growth as untreated, 0 = no growth, -100 = all killed)
Holding throughout (details): 10 µM unless noted

For experiment [1], the system named is NCI-H23 lung.
For experiment [2], the system named is NCI-H226 lung.
Experiment [3] concerns NCI-H322M lung.
The subject of experiment [4] is HOP-62 NSCLC.
Experiment [5] concerns NCI-H460 lung.
Experiment [6] concerns HOP-92 NSCLC.
Experiment [7] concerns NCI-H522 lung.
Experiment [8] deals with A549/ATCC NSCLC.
Experiment [9] relates to 786-0 renal.
The subject of experiment [10] is COLO 205 colon.
Experiment [11] relates to DU-145 prostate.
For experiment [12], the system named is K-562 leukemia.
Experiment [13] concerns MALME-3M melanoma.
Experiment [14] relates to MDA-MB-231 breast.
In experiment [15] the test system is RXF 393 renal.
In experiment [16] the test system is SF-268 CNS.
The subject of experiment [17] is SF-295 CNS.
Experiment [18] concerns SF-539 CNS.
Experiment [19] has as its system UACC-257 melanoma.
The test system of experiment [20] is M14 melanoma.

Each structure is given as a SMILES string. This is part of a sample that, as a whole, favours compounds with a hit. Of some 83,000 tested, about 20% had one in any assay.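 Cell lines were cultured in 96-well plates, exposed to a single compound concentration, and assessed for percent growth 48 hours later.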 Unmarked numbers belong to inactive results. Active and inactive are the calls of the source. Rule for the calls: active = growth percent below 10; inactive = the rest.

Consider `Cc1ccc(NC(=O)Cn2nncc2CN2C(=O)CSC2=O)cc1C`, for which the growth in experiment [1] is 96.8%; in [2] it was 90.7%; in experiment [3] it was 103%; in experiment [4], 98.5%; in experiment [5], 105%; in experiment [6], 112%. The growth in experiment [7] was 94.8%; in [8] it was 102%; in [9], 108%; in [10], 106%; in experiment [11], 106%; in experiment [12], 106%. Besides, the growth was 99% in experiment [13]; 111% in experiment [14]; 103% in [15]; 98.5% in experiment [16]; 103% in experiment [17]; 101% in experiment [18]. The growth in experiment [19] was 102%; in experiment [20], 105%.

`Cc1cc(Cl)c2ccc(N(C)C)cc2n1`: the growth is 100% in experiment [1]; 97.6% in [2]; 110% in [3]; 95.5% in [4]; 106% in experiment [5]; 102% in experiment [6]. The growth was -10.1% (active) in experiment [7]; 94.9% in experiment [8]; 99% in experiment [9]; 102% in experiment [10]; 113% in experiment [11]; 88.7% in experiment [12]. The growth was 108% in experiment [13]; 102% in experiment [14]; 95.5% in experiment [15]; 102% in experiment [16]; 100% in [17]; 106% in [18]. Besides, the growth is 97.4% in [19] and 100% in [20].

On to `FC1(F)CCN(Cc2c[nH]c3cc(Cl)ccc23)C[C@H]1CCc1ccccc1`, for which the growth in [1] is 67.7%; in experiment [2], 43.5%; in experiment [3], 84.3%; in [4] it was 46.1%; in [5], 42.8%; in experiment [6] it was 37.3%. Also, the growth in experiment [7] was 67.6%; in [8], 43%; in experiment [9], 66.9%; in experiment [10], 69.5%; in experiment [11], 65%; in experiment [12], 31.4%. In addition, the growth in [13] is 77.1%; in experiment [14] it was 68.9%; in [15] it was 64.3%; in experiment [16], 72.1%; in experiment [17] it was 54.5%; in [18], 88.6%. In addition, the growth was 53.2% in experiment [19] and 60% in [20].

On to `Cc1ccc(C2CC(c3cccs3)=NN2c2ccc(S(N)(=O)=O)cc2)s1` (stereo not given), for which the growth in [1] was 107%; in [2] it was 89.8%; in experiment [3] it was 98%; in experiment [4], 95.6%; in [5], 88.8%; in [6], 75.2%. In addition, the growth in experiment [7] is 63.2%; in experiment [8], 71.2%; in [9] it was 98.5%; in experiment [10], -75.1% (active); in experiment [11], 99.2%; in [12], 77.9%. The growth in [13] is 79.4%; in experiment [14] it was 91.6%; in experiment [15], 93.1%; in experiment [16] it was 96.5%; in experiment [17] it was 98.3%; in [18] it was 104%. Moreover, the growth in [19] was 36.3%; in experiment [20], 81.9%.

On to `Cc1ccc(S(=O)(=O)NC(CCC(=O)Nc2ccc(Cl)cc2)C(=O)Nc2ccc(Cl)cc2)cc1` (stereo not given), for which the growth was 38.8% in experiment [1]; 57.9% in experiment [2]; 40% in experiment [3]; 14.5% in experiment [4]; 7.89% (active) in experiment [5]; -20.4% (active) in [6]. Further, the growth in experiment [7] is -29.7% (active); in experiment [8], 27.6%; in experiment [9], 16.9%; in experiment [10], 52.7%; in experiment [11], 45.8%; in experiment [12], 2.8% (active). In addition, the growth in experiment [13] was 14.2%; in [14], -5.94% (active); in experiment [15], 22.9%; in experiment [16] it was 38.8%; in [17], 10.5%; in experiment [18], -20.5% (active). The values for the growth in [19] and in experiment [20] were 45.6% and 32.2%, respectively.

On to `COc1cc(/C=C/c2ccc3c(Br)cc(Br)c(O)c3n2)ccc1O`, for which the growth is 36.9% in [1]; 67.7% in experiment [2]; 40.5% in experiment [3]; 33% in experiment [4]; 3.91% (active) in [5]; 16.6% in experiment [6]. Further, the growth in [7] was -38.2% (active); in experiment [8], 14.2%; in [9], 32.6%; in experiment [10], 58%; in [11] it was 42.2%; in experiment [12], -44.5% (active). Also, the growth is 53.7% in experiment [13]; 53% in experiment [14]; 1.71% (active) in experiment [15]; 22.8% in experiment [16]; 27.4% in experiment [17]; 21.5% in experiment [18]. For the same compound, the growth was 25.1% in experiment [19] and 27.1% in [20].

With `Oc1c(C(c2ccc(F)cc2)N2CCCCC2)ccc2cncnc12` (stereo not given), the growth in [1] is 16.1%; in experiment [2] it was -0.0481% (active); in experiment [3] it was 19.4%; in [4], 11.6%; in experiment [5] it was 4.38% (active); in experiment [6], -14.4% (active). Also, the growth in [7] was 4.34% (active); in experiment [8], 5.08% (active); in experiment [9] it was 23.1%; in experiment [10], -30.1% (active); in experiment [11], 23.3%; in [12], 10.4%. The growth was 3.63% (active) in experiment [13]; 14.4% in experiment [14]; 31.1% in experiment [15]; 20.9% in [16]; -1.59% (active) in experiment [17]; 13.9% in experiment [18]. Moreover, the growth was 0.316% (active) in experiment [19] and 15.7% in [20].
